Records with an inconclusive call do not appear. Where a call stands in place of a potency, no number is given. Active and inactive are the calls of the source. Calls come from the whole dose curve; as a rule, active = well fitted inhibition curve with a large enough effect; inconclusive = small, poorly fitted or top-dose-only effect; inactive = no such curve, though single readings can be large or run the other way.

In the assay the target is Rap guanine nucleotide exchange factor 4 (Homo sapiens) (UniProt Q8WZA2). The assay can be described thus: Confirmatory qHTS for antagonist of cAMP-regulated guanine nucleotide exchange factor 4 (EPAC2) (AID 1645885). Note: nearly all actives have a fitted effect of over 25% in size. The settings on record: EPAC2 Rap1B-BODIPY-GDP exchange fluorescence, biochemical; series mostly up to 12.7 µM. On the technique in general: qHTS replaces the single test concentration by a dilution series.
Rap guanine nucleotide exchange factor 4 (Homo sapiens), sequence (Q8WZA2 whole entry, looked up): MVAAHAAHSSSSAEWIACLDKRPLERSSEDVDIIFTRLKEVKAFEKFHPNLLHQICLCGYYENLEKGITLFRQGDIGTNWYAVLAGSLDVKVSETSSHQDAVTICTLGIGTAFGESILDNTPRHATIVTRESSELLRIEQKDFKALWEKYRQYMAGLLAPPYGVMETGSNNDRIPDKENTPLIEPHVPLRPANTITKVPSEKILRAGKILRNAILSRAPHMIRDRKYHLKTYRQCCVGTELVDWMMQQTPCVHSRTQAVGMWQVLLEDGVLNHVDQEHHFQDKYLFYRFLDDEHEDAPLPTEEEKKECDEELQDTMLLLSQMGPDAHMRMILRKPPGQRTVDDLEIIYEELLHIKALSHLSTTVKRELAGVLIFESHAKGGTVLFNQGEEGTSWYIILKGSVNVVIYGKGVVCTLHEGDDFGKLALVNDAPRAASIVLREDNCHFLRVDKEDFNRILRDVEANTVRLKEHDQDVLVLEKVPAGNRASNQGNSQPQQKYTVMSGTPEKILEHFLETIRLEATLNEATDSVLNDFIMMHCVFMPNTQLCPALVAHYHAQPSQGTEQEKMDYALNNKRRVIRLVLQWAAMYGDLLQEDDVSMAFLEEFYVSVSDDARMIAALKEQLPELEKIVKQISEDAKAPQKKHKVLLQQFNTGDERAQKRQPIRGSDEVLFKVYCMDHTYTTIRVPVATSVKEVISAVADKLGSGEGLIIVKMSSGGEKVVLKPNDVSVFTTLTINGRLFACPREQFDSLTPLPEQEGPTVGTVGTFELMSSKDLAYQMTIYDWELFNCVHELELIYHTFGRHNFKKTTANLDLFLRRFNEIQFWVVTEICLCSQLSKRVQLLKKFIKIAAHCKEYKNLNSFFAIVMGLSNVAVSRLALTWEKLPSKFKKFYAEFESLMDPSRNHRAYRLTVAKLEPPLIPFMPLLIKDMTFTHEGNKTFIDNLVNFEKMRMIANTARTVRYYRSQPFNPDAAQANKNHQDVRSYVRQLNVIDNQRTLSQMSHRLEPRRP
As to `CC(c1nc2ccccc2n1Cc1ccccc1)n1c(-c2cnccn2)nc2ccccc21` (stereo unspecified), the Potency entry was “inactive”.

As for `Cc1ccc(NC(=O)CC2S/C(=N/N=C3\CCCc4ccccc43)NC2=O)cc1` (stereo unspecified), the Potency result was “inactive”.

As to `CCOC(=O)C1=CN(Cc2cccc(F)c2)S(=O)(=O)NC1c1ccc(Br)cc1F` (stereo unspecified), the Potency result was “inactive”.

For `CCOC(=O)c1cc2c(ccn2C)n1CC(=O)N1CCN(c2cccc(C(F)(F)F)c2)CC1`, the Potency result is “inactive”.

`CCOC(=O)c1ccc(NC(=O)c2c(NCc3cccs3)sc3c2CCCCC3)cc1`: the outcome is “inactive [at 12.7 µM]”.

For `S=c1[nH]nc(-c2cc(-c3ccccc3)n[nH]2)n1/N=C/c1cccc(Cl)c1`, the Potency result was “inactive”.

Consider `CCc1ccc(/C=C2\SC(=S)N(CCCC(=O)Nc3ccccc3C(=O)O)C2=O)cc1`, for which the Potency result is “inactive”.

Consider `Cc1noc(NS(=O)(=O)c2ccc(N/C=C\C(=O)c3cccc4ccccc34)cc2)c1C`, for which the Potency result was “inactive”.

Take `O=C(O)CC/C(=C/c1cccc(NC(=O)c2ccccc2Cl)c1)c1nc2ccccc2s1`: the Potency result was “inactive”.

For the compound `CC(=O)c1ccc(OCc2nnn(CC(=O)NS(=O)(=O)c3ccc(C)cc3)c2-c2ccccc2)cc1`, the Potency entry was “inactive”.

Turning to `O=S(=O)(c1ccc2c(c1)C(O)c1ccccc1CC2)C(F)(F)F` (stereo unspecified), the Potency entry is “inactive”.

As for `CCc1nc(Oc2cccc(F)c2)c2oc3ccccc3c2n1`, the Potency result is “inactive”.

As to `O=C(Nc1cccc(Cl)c1)Nc1ccccc1NS(=O)(=O)c1cccs1`, the Potency entry was “inactive”.

In the case of `COc1ccc(/C=C2\C(=O)NC(=S)N2C(=O)c2ccc(F)cc2)cc1`, the Potency entry is “inactive”.

On to `O=C(COc1ccc(Cl)cc1)NC1=NN(c2ccccc2)C(=O)C1`, for which the Potency result is “inactive”.

As for `Oc1ccc2ccccc2c1/C=N/c1nc2c(s1)CCCC2`, the Potency entry was “inactive”.

Values taken from PubChem BioAssay (NCATS).
